The values below come from PubChem BioAssay (Tox21).

Inconclusive results are not listed. Unmarked numbers belong to inactive results. Activity calls are given as the source filed them. Unless noted, the call rests on the fitted dose curve; in most records, active means well fitted curve in the direction sought with a large enough effect in the repeat runs; inconclusive means weak or mixed curves; inactive means no such curve, though single readings can be large; an effect the other way counts as inactive or inconclusive.

The nature of assay [1]: qHTS assay to identify aromatase inhibitors - cell viability counter screen (AID 743084).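 Further: cells stimulated with testosterone during compound exposure; nearly all actives have a fitted effect of over 55% in size.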 Further: potency means the concentration at half of the fitted maximal effect.
In assay [2] the target is Aryl hydrocarbon receptor (Homo sapiens) (UniProt P35869). In words: qHTS assay to identify small molecule that activate the aryl hydrocarbon receptor (AhR) signaling pathway (AID 743085). Further: nearly all actives have a fitted effect of over 15% in size. Further: potency means the concentration at half of the fitted maximal effect.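 On activation: HG2L7.5c1 human HepG2 liver cells with stably integrated DRE-driven firefly reporter; series mostly up to about 70 µM.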 An outline of the steps:
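Steps: seed HepG2-AhR-luc cells; allow 5 h at 37C; pin-transfer test compound or vehicle; incubate 24 h at 37C; add viability dye (30 min, 37C) and read fluorescence; add luciferase substrate (30 min, RT) and read luminescence.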
For orientation: Quantitative high-throughput screening tests each substance at several concentrations.

Assay [3] has as its target Peroxisome proliferator-activated receptor gamma (Homo sapiens) (UniProt P37231). In words: qHTS assay to identify small molecule agonists of the peroxisome proliferator-activated receptor gamma (PPARg) signaling pathway (AID 743094; active means well fitted activation curve with a large enough effect in the signal ratio in the repeat runs, not every such curve was filed as active; the % refers to the signal ratio). In outline:
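HEK293H PPARg-bla cells, 5 h settle at 37C/5% CO2; compound (DMSO) 17 h, 37C; B/G FRET substrate 1 h RT; fluorescence intensity read-out. qHTS format.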

Assay [4] can be described thus: qHTS assay to identify small molecule phospholipidosis (PLD) inducers (AID 1259344; active means well fitted curve in the direction sought with a large enough effect; an effect the other way counts as inactive or inconclusive). In outline:
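Accumulated phospholipid, stained red by LipidTOX during 24 h compound treatment of HepG2 cells at 37 C, is quantified from images as pit number and intensity, normalised per cell using Hoechst-stained nuclei.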

Assay [5] deals with Nuclear receptor subfamily 1 group I member 2 (Rattus norvegicus) (UniProt Q9R1A7). Put plainly: Rat pregnane X receptor (rPXR) activation by small molecules, qHTS assay (AID 1346983). Further: nearly all actives have a fitted effect of over 20% in size. The conditions noted are these: rPXR luciferase reporter cells, One-Glo luminescence, 24 h; max activation: hits give high values. An outline of the steps:
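Luminescent readout (One-Glo luciferase, 30 min room temperature) followed 24 hr compound treatment at 37 C of rPXR cells plated 2,000 per well and preincubated 5hr; qHTS format with compounds delivered in DMSO.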

Assay [6] concerns the target Nuclear receptor subfamily 1 group I member 2 (Homo sapiens) (UniProt O75469). Put plainly: CYP3A4 induction through human pregnane X receptor (PXR) by small molecules, qHTS assay (AID 1346984). Further: nearly all actives have a fitted effect of over 40% in size. Further: potency means the concentration at half of the fitted maximal effect. An outline of the steps:
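HepG2-derived DPX-2 line carrying PXR plus a CYP3A4-promoter luciferase reporter; cells plated 5 hr, compound-exposed 24 hr at 37C. CYP3A4 activity probed with 3uM (final) Luciferin-IPA for 3hr, then luciferase read after One-Glo.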

The target is the same in assay [7]. Put plainly: Human pregnane X receptor (PXR) activation by small molecules, qHTS assay (AID 1346985). Further: nearly all actives have a fitted effect of over 40% in size. Further: potency means the concentration at half of the fitted maximal effect. In outline:
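DPX-2 cells (HepG2 co-transfected with a PXR response element and a CYP3A4-promoter luciferase construct) were seeded at 2,000 per well, rested 5 hr at 37C, then exposed to DMSO-dissolved compounds for 24 hr. Activation was read as luciferase luminescence.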

Assay [8] in a line: qHTS assay to identify small molecule that activate the aryl hydrocarbon receptor (AhR) signaling pathway - cell viability counter screen (AID 743086). Further: nearly all actives have a fitted effect of over 45% in size. Further: potency means the concentration at half of the fitted maximal effect. In outline:
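Cytotoxicity counter screen: CellTiter-Fluor signal (30 min, 37 C) in 4000 HepG2 cells/well carrying the DRE-luciferase reporter, following 24 h compound exposure at 37 C.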
On the % scale 0 is the no-effect control and ±100 the full control effect.

Aryl hydrocarbon receptor (Homo sapiens), sequence (P35869 whole entry, looked up): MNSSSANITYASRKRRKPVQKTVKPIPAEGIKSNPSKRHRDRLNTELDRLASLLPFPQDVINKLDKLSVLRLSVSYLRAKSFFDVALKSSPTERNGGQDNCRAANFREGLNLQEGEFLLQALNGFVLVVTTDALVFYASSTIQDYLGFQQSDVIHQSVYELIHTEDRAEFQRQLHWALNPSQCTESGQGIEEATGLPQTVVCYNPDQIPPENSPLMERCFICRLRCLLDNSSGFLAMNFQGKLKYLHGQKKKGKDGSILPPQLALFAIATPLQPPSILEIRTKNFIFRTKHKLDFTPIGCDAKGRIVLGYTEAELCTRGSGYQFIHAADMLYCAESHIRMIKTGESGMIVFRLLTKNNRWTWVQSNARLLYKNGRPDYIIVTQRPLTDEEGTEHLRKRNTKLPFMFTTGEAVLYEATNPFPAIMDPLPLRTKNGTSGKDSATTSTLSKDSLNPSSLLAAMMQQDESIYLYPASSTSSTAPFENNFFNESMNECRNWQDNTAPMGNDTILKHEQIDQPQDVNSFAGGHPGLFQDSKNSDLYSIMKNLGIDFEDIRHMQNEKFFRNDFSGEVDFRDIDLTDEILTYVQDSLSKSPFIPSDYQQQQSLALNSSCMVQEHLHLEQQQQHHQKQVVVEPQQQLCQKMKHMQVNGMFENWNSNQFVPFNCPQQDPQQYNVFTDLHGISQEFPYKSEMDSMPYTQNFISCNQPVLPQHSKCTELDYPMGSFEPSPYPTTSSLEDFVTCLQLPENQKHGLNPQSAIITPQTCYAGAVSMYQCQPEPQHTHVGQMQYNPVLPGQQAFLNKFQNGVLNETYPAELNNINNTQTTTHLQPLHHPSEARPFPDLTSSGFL
Nuclear receptor subfamily 1 group I member 2 (Rattus norvegicus), sequence (Q9R1A7 whole entry, looked up): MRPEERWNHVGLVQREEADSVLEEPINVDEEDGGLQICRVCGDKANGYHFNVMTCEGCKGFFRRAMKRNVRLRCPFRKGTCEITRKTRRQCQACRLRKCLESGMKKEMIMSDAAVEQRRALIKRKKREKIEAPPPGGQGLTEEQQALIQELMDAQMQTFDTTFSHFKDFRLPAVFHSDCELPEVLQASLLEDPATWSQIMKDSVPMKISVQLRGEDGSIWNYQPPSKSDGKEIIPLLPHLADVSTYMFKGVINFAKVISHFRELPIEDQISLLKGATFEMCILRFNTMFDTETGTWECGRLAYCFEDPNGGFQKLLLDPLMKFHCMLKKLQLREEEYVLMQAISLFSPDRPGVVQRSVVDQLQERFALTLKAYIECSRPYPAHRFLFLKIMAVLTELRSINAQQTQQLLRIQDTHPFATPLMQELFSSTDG
Peroxisome proliferator-activated receptor gamma (Homo sapiens), sequence (P37231 whole entry, looked up): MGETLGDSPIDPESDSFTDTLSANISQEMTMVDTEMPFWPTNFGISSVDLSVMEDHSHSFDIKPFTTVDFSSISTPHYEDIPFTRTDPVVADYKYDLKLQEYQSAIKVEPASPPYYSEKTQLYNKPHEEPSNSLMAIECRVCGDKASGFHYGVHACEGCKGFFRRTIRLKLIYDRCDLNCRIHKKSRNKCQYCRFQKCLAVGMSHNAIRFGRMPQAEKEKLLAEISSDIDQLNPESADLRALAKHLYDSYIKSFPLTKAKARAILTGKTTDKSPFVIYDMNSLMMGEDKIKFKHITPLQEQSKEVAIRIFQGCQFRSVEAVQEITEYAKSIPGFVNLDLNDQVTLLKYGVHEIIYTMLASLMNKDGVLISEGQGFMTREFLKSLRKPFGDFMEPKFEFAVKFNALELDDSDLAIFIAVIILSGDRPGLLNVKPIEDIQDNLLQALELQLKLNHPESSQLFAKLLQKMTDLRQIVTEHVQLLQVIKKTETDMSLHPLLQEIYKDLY

In the case of `CCN(CC)CCC(=O)N1c2ccccc2Sc2ccc(Cl)cc21`, the Potency result in assay [1], in assay [2], in assay [3] and in assay [4] was “inactive” each time. Also, the max activation in assay [5] is 3.32%. The Potency in assay [6] and in assay [7] was 14.1 µM (active) each time.
As to `CC(C)C[C@H](NC(=O)[C@@H](Cc1c[nH]c2ccccc12)NC(=O)[C@H](Cc1ccc(O)cc1)NC(=O)[C@H](CO)NC(=O)[C@H](Cc1c[nH]c2ccccc12)NC(=O)[C@H](Cc1cnc[nH]1)NC(=O)[C@@H]1CCC(=O)N1)C(=O)N[C@@H](CCCN=C(N)N)C(=O)N1CCC[C@@H]1C(=O)NCC(N)=O`, the Potency result in assay [1], in assay [2], in assay [8], in assay [3], in assay [4] and in assay [6] was “inactive” throughout. Further, the Potency entry in assay [7] was “inactive”. Moreover, the max activation in assay [5] is -2.6%.
For the compound `CCCCCCCCCCCC(=O)N(CCO)CCO`, the Potency entry in assay [1], in assay [2], in assay [8], in assay [3], in assay [4] and in assay [6] was “inactive” in each case. Moreover, the Potency entry in assay [7] is “inactive”. Moreover, the max activation in assay [5] is -2.62%.
For the compound `NC(=O)OCC(O)COc1ccc(Cl)cc1` (stereo unspecified), the Potency result in assay [1], in assay [2], in assay [8], in assay [3], in assay [4] and in assay [6] was “inactive” throughout. The Potency result in assay [7] is “inactive”. Also, the max activation in assay [5] was 0.928%.
On to `CNCC(O)c1ccc(OC(=O)C(C)(C)C)c(OC(=O)C(C)(C)C)c1` (stereo unspecified), for which the Potency entry in assay [1], in assay [2], in assay [8], in assay [3], in assay [4] and in assay [6] was “inactive” throughout. The Potency result in assay [7] is “inactive”. Also, the max activation in assay [5] was 0.121%.
With `CC1=C(/C=C/C(C)=C/C=C/C(C)=C/C(=O)Oc2c(C)c(C)c3c(c2C)CC[C@@](C)(CCC[C@H](C)CCC[C@H](C)CCCC(C)C)O3)C(C)(C)CCC1`, the Potency result in assay [1], in assay [2], in assay [8], in assay [3], in assay [4] and in assay [6] was “inactive” in each case. Besides, in assay [7], the Potency entry was “inactive”. In assay [5], the max activation was -1.27%.
For the compound `CCCCC/C=C\CCC(=O)N[C@H]1[C@H](Oc2c3cc4cc2Oc2ccc(cc2Cl)[C@@H](O[C@@H]2O[C@H](CO)[C@@H](O)[C@H](O)[C@H]2NC(C)=O)[C@@H]2NC(=O)[C@H](NC(=O)[C@@H]4NC(=O)[C@H]4NC(=O)[C@@H](Cc5ccc(c(Cl)c5)O3)NC(=O)[C@H](N)c3ccc(O)c(c3)Oc3cc(O)cc4c3)c3ccc(O)c(c3)-c3c(O[C@H]4O[C@H](CO)[C@@H](O)[C@H](O)[C@@H]4O)cc(O)cc3[C@@H](C(=O)O)NC2=O)O[C@H](CO)[C@@H](O)[C@@H]1O`, the Potency entry in assay [1], in assay [2], in assay [8], in assay [3], in assay [4] and in assay [6] was “inactive” each time. The Potency result in assay [7] is “inactive”. In assay [5], the max activation was 0.769%.
For `CN1c2c(nc(N)[nH]c2=O)NCC1CNc1ccc(C(=O)NC(CCC(=O)O)C(=O)O)cc1` (stereo unspecified), the Potency result in assay [1], in assay [2], in assay [8], in assay [3], in assay [4] and in assay [6] was “inactive” in each case. Further, the Potency entry in assay [7] is “inactive”. Also, in assay [5], the max activation was -0.71%.
Regarding `CC(C)[C@H](N)C(=O)OCC(CO)OCn1cnc2c(=O)[nH]c(N)nc21` (stereo partly specified), the Potency entry in assay [1], in assay [2], in assay [8], in assay [3], in assay [4] and in assay [6] was “inactive” each time. Besides, the Potency entry in assay [7] is “inactive”. In addition, the max activation in assay [5] was -3.1%.
Turning to `COc1ccc(/C=C/C(=O)OCCC(C)C)cc1`, the Potency result in assay [1], in assay [2], in assay [8], in assay [3], in assay [4] and in assay [6] was “inactive” each time. In addition, in assay [7], the Potency result was “inactive”. In addition, the max activation in assay [5] is 9.31%.
As for `NC(=O)c1ccc[n+]([C@@H]2O[C@H](COP(=O)([O-])OP(=O)(O)OC[C@H]3O[C@@H](n4cnc5c(N)ncnc54)[C@H](O)[C@@H]3O)[C@@H](O)[C@H]2O)c1`, the Potency result in assay [1], in assay [2], in assay [8], in assay [3], in assay [4] and in assay [6] was “inactive” in each case. The Potency result in assay [7] was “inactive”. Also, in assay [5], the max activation was -1.3%.
`CC1C(=O)CC2C3(C)CCC2(C(C)C(=O)O)C(=O)C13` (stereo unspecified): the Potency entry in assay [1], in assay [2], in assay [8], in assay [3], in assay [4] and in assay [6] was “inactive” in each case. Besides, the Potency entry in assay [7] is “inactive”. Besides, the max activation in assay [5] was 0.0537%.
`CCCOc1cc(N)ccc1C(=O)OCCN(CC)CC`: the Potency result in assay [1], in assay [2], in assay [8], in assay [3], in assay [4] and in assay [6] was “inactive” in each case. Also, in assay [7], the Potency entry is “inactive”. Moreover, the max activation in assay [5] was 2.87%.
On to `Cc1cc(-c2ccc(N=Nc3c(S(=O)(=O)O)cc4cc(S(=O)(=O)O)cc(N)c4c3O)c(C)c2)ccc1N=Nc1c(S(=O)(=O)O)cc2cc(S(=O)(=O)O)cc(N)c2c1O`, for which the figures for the Potency in assay [1] and in assay [8] were 13.3 µM (active) and 15 µM (active), respectively. In addition, the Potency result in assay [2], in assay [3], in assay [4], in assay [6] and in assay [7] was “inactive” each time. Moreover, the max activation in assay [5] is -20.2%.
Take `CC(C)Cc1ccc([C@@H](C)C(=O)NS(C)(=O)=O)cc1`: the Potency entry in assay [1], in assay [2], in assay [8], in assay [3], in assay [4] and in assay [6] was “inactive” each time. In addition, in assay [7], the Potency entry was “inactive”. The max activation in assay [5] is -2.09%.
With `O=C(NNCNNC(=O)c1ccncc1)c1ccncc1`, the Potency result in assay [1], in assay [8], in assay [3], in assay [4], in assay [6] and in assay [7] was “inactive” throughout. In assay [2], the Potency was 4.73 µM (active). In assay [5], the max activation is -3.41%.
Regarding `CCOC(=O)[C@@H](N)CS`, the Potency entry in assay [1], in assay [2], in assay [8], in assay [3], in assay [4] and in assay [6] was “inactive” in each case. The Potency entry in assay [7] was “inactive”. Further, the max activation in assay [5] is -2.02%.
As to `O=C(Nc1ccc(O)cc1)c1ccccc1O`, the Potency result in assay [1], in assay [8], in assay [3], in assay [4] and in assay [7] was “inactive” each time. For the same compound, the Potency in assay [2] is 23.7 µM (active); in assay [6], 11.2 µM (active). In addition, in assay [5], the max activation was 3.27%.
`COc1c(O[C@@H]2O[C@H](CO)[C@@H](O)[C@H](O)[C@H]2O)cc2c(c1OC)-c1ccc(SC)c(=O)cc1[C@@H](NC(C)=O)CC2`: the Potency entry in assay [1], in assay [2], in assay [8], in assay [3], in assay [4] and in assay [6] was “inactive” throughout. Besides, the Potency entry in assay [7] was “inactive”. The max activation in assay [5] was -2.99%.
